Experimental data: PubChem BioAssay AID504773 (Broad Institute, 2011)
Entries with a potency or affinity are not part of this list.

Each compound was assayed against Golgi-associated PDZ and coiled-coil motif-containing protein (Homo sapiens) (UniProt Q9HD26) (assay: potency against CAL PDZ-peptide interaction – biochemical, fluorescence polarization, Cerulean-tagged CAL PDZ, cherry-picks, dose response (AID 504773;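 note: 0% = DMSO neutral wells and -100% = excess unlabeled competitor peptide wells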)). Settings: CAL PDZ-peptide binding, 1 h; series mostly up to 50 µM; activity change, negative = inhibition: at the top concentration;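 active = polarization signal falls with dose and the fitted half-maximal concentration is at or below ten times the sample's top valid dose; inconclusive = flat curve at 30 to 70% inhibition, or poor fit; inactive = signal rises, flat within 30%, or potency beyond limit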.

Activity change, negative = inhibition, inactive:
Cc1ccc2cc(C#N)c(N3CCCN(S(=O)(=O)c4ccccc4)CC3)nc2c1 -2.29%, COc1ccc(CN2CN(C3CCCC3)CSC2=S)cc1 13.8%, COc1ccc(CC(=O)NNC(=O)CCc2ccccc2)cc1OC -5.54%, CN(C)c1ccc(C(=O)OCC(=O)NC2CCCCCC2)cc1 9.33%, N/C(=N\OC(=O)Cc1ccccc1[N+](=O)[O-])c1cccnc1 13.5%, COn1c(SCc2ccccc2)nc2ccccc2c1=O -44.9%, Cc1ccc(F)cc1N=Cc1c(O)c2ccccc2oc1=O 21.1%, Cc1cc(NC(=O)Cc2ccc(Br)cc2)no1 -28.3%, O=C(CNCc1ccccc1)Nc1ccc(F)cc1 8.72%, COC(=O)C1CCN(C(=O)/C(C)=C\c2ccccc2)CC1 -13.2%, Cc1ccc2nc(CSc3nnc(-c4ccncc4)n3C)cc(=O)n2c1 15.4%, COc1ccc(-n2c(=S)[nH]c3c(sc(=S)n3-c3ccccc3)c2=O)c(OC)c1 29.8%, O=C(COC(=O)c1cccc(O)c1)NC(=O)Cc1ccccc1 7.51%, CSc1cccc(NC(=O)N2CCCC(CNS(=O)(=O)Cc3ccccc3)C2)c1 (configuration not stated) -4.47%, Cc1ccc(C(=O)Nc2ccccc2)cc1S(=O)(=O)N1CCN(C)CC1 18.7%, Cc1cccc(N(Cc2cc(=O)[nH]c3ccccc23)C(=O)C(C)C)c1 31.4%, Cc1ccc(S(=O)(=O)N2CCN(C(=O)c3cc(=O)c4ccccc4o3)CC2)cc1 -30.3%, CCOC(=O)Cn1ncn(-c2ccc(OC(F)(F)F)cc2)c1=O 8.25%, O=C(O)c1ccc(Oc2cc(Oc3ccc(C(=O)O)cc3)cc([N+](=O)[O-])c2)cc1 -14.4%, CC(=O)Nc1ccc(N/C=C/C(=O)c2ccccc2)cc1 14.7%, Cc1ccc(-c2nnn(CC(=O)N(CCN3CCOCC3)C(C(=O)NC(C)(C)C)c3ccc(C)o3)n2)cc1 (configuration not stated) 7.03%, O=C(c1ccc([N+](=O)[O-])cc1)N1CCC(Cc2ccccc2)CC1 -10.4%, COc1cc(Br)c(C(=O)c2nccc3cc(OC)c(OC)cc23)cc1OC -27.4%, CC(=O)N1CCN(c2ccc(NC(=O)C(c3ccccc3)c3ccccc3)cc2)CC1 9.33%, Cc1cccc(C(=O)Nc2ccc(C(=O)/C=C/c3ccncc3)cc2)c1 21.8%, CCN1CCN(S(=O)(=O)c2ccc(OC)c3ccccc23)CC1 7.59%, FC(F)(F)Oc1ccc(NC(=S)NCCCN2CCOCC2)cc1 -72.2%, Cc1cccc(NS(=O)(=O)Cc2ccccc2)c1C 33.6%, COc1ccc2ccccc2c1CN(C)Cc1ccccc1 -18.8%, CCC(C)NC(=O)C1CCCN(C(=O)Nc2ccc(F)cc2)C1 (configuration not stated) 19.3%, CC1(C2CC2)NC(=O)N(CC(=O)NCC(=O)Nc2ccc(F)c(F)c2F)C1=O (configuration not stated) 22.9%, COC(=O)c1ccc(CNC(=O)COC(=O)c2cc(Cl)nc(Cl)c2)cc1 -30%, CC(=O)Nc1cc(NC(C)=O)cc(C(=O)OCC(=O)Nc2ccc(S(=O)(=O)NC3=NCCCCC3)cc2)c1 19%, O=C(/C=C/c1cccs1)Nc1scc(-c2ccccc2)c1C(=O)O -23.1%, Cc1ccnc2nc(C(=O)OCCOc3ccc(F)cc3)nn12 -16.9%, CCC(C)(C)NC(=O)CSc1nc(Cc2ccccc2)nc2ccccc12 9.79%, CCOc1ccc(N(CC(=O)N2CCN(Cc3ccccc3)CC2)S(C)(=O)=O)cc1 -7.95%
